Screens (PubChem)
The list is not random: actives were taken first. Their share in the collection is about 1.4%.
KCNH2 WT inh – qHTS for Inhibitors of KCHN2 3.1: Wildtype qHTS. U2OS, BacMam KCNH2, thallium flux FluxOr; active compounds read low. activity change, % at 1.84 µM. 0.37% of 340,000 active. AID 720551, 2013;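 active = maximum activity change below -70%; inconclusive = maximum activity change between -70% and -50%; inactive = maximum activity change above -50%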; also: % is scaled to controls: 0 for no effect and ±100 for the full control effect
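U2OS cells were transduced with wild-type KCNH2 virus (2.03 x 10^8 / mL) for 4 h at room temperature, then cultured overnight at 37 C. Thallium flux was read with FluxOr dye. Rate constants were normalized to DMSO controls.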
Mm-Cpn inhibitor – Inhibitors of TCP-1 ring complex (TRiC) of Methanococcus maripaludis (MmCpn): qHTS. Chaperonin Mm-Cpn (Methanococcus maripaludis). purified Mm-Cpn ATPase, ADP Transcreener TR-FRET. Potency, µM (series often up to 76.9 µM), without a hit: top-dose activity, negative = inhibition, hits mostly inhibitors. 0.031% of 330,000 active; active = well fitted inhibition curve with a large enough effect; inconclusive = small, poorly fitted or top-dose-only effect; also: potency is read from the fitted curve at half-maximal effect; % is scaled to controls: 0 for no effect and ±100 for the full control effect; nearly all actives have a fitted effect of over 80% in size
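Purified archaeal Mm-CPN (25nM final) preincubated 10 min at 37degC with compound, then 10uM ATP for 30 min at 37degC; ADP measured by HTRF Transcreener TR-FRET; buffer 30 mM TRIS pH 7.4, 100mM KCl, 5mM MgCl2, 1mM DTT.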
Rango-impB inh – qHTS Assay for Inhibitors of Rango (Ran-regulated importin-beta cargo) - Importin beta complex formation | Importin subunit beta-1 (Homo sapiens), Q14974 | Rango CFP/YFP FRET sensor + importin beta, 45 min | Potency, µM (doses to about 92.2 µM), for inactives: at the highest dose inhibition of complex formation | 0.031% of 340,000 active;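 also: potency is read from the fitted curve at half-maximal effect; 0% = DMSO wells and 100% = buffer wells lacking importin beta; nearly all actives have a fitted effect of over 15% in size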
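Inhibition scored from the CFP 486 nm/YFP 530 nm FRET ratio 45 min after adding 0.125 microM importin beta to 50 nM Rango biosensor preincubated 5 min with compound (room temperature, PBS with DTT, Tween-20, BSA). No-importin wells as positive control.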
CCT chaperon mod – High-Throughput Screening for Modulators of Cytosolic Chaperonin Activity | purified chaperonin ATPase assay, HTRF ADP detection, 30 min | activity change, % (concentration not given with the values), hits read low | 0.3% of 360,000 active | AID 651819, 2012; in the data active = activity change below about -30%; also: % is scaled to controls: 0 for no effect and ±100 for the full control effect
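Nucleotide hydrolysis assay: TRiC at 20–40 nM final (set by batch activity) with 10 uM ATP, 30 min at 37 °C, in presence of 76 uM compound. Detection by competitive ADP HTRF, 30 min ambient.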
KCNH2 3.1 inh – qHTS for Inhibitors of KCHN2 3.1: Mutant qHTS | Potassium voltage-gated channel subfamily H member 2, brain isoform KCNH2 3.1 (human) | U2OS KCNH2 3.1, thallium flux FluxOr; active compounds read low | activity change, % (tested at about 1.8 µM) | 0.95% of 340,000 active;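 active = maximum activity change below -70%; inconclusive = maximum activity change from -70% to -50%; inactive = maximum activity change above -50%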;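 also: thallium influx rate constant from kinetic fluorescence after stimulation buffer; % is scaled to controls: 0 for no effect and ±100 for the full control effect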
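Virally transduced U2OS (3.1 isoform, 4 h infection in dark at RT) → overnight 37 C → FluxOr + Red40 in HBSS/HEPES, 45 min → stimulation buffer, 2 min kinetic read → rate constant vs DMSO controls.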
Rango dissoc inh – qHTS Assay for Inhibitors of RanGTP induced Rango (Ran-regulated importin-beta cargo) - Importin beta complex dissociation; Snurportin-1 (Homo sapiens) + GTP-binding nuclear protein Ran (Homo sapiens) + Importin …; Biochemical FRET Rango-importin beta, RanGTP-induced dissociation; Potency, µM (highest dose often 46.1 µM), for the others: at the top dose activity change, negative = inhibition; 0.071% of 340,000 active; also: potency is read from the fitted curve at half-maximal effect; % of control where 0% means no effect; nearly all actives have a fitted effect of over 45% in size
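Rango FRET biosensor (snurportin-1 IBB flanked by N-terminal EYFP and C-terminal CFP10) at 0.1 uM, with 0.25 uM importin beta in PBS, 1mM DTT, 0.02% Tween-20, 0.1% BSA. 0.6 uM Ran, 2mM GTP and 0.2 uM RCC1 were then added for 45 min at room temperature. Inhibition read as loss of FRET rise.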
Numbers without * were called inactive; i = inactive; ? = inconclusive; / = not tested or not shown. Unless noted, calls follow the shape of the full dose curve.

SMILES	KCNH2 WT inh	Mm-Cpn inhibitor	Rango-impB inh	CCT chaperon mod	KCNH2 3.1 inh	Rango dissoc inh
CCOC(=O)C1(CCOc2ccccc2)CCN(Cc2ccc(C)s2)CC1	-94.4*	0.8%	0.6%	-2.7	-84.0*	-14.5%
N#CC(c1ccc(Cl)nn1)c1c(F)cccc1Cl (stereo not drawn)	i	-0.8%	?	-0.9	-6.8	-9.5%
Clc1ccc(OCC#CCN2CCCC2)cc1	15.5	-0.6%	-1.3%	-34.2*	-8.4	11.5%
CCOC(=O)C1(CCc2ccccc2)CCN(Cc2ccc3c(c2)OCCO3)CC1	-43.4	-0.4%	0.7%	0.4	-112.9*	-8.3%
CCOc1ccc(-c2c(C)n(-c3ccc(OCC)cc3)c3[n+]2CCCCC3)cc1	-7.7	0.9%	-3.4%	-1.6	-111.6*	16.9%
CSc1ccc(CN2CCN(c3ccccc3C)CC2)cc1	-129.2*	0.1%	3.7%	-10.1	-114.3*	0.7%
CCCCOCCCn1c(N)c(C(=O)OC(C)COC)c2nc3ccccc3nc21 (stereo not drawn)	0.7	-4.3%	?	2.4	-6.8	9.2µM*
CC(C)(C)n1nnnc1C(c1cccc2ccccc12)N1CCC2(CC1)C(=O)NCN2c1ccccc1 (stereo not drawn)	/	/	/	-0.1	/	/
COc1ccc(N2C(=O)CC(N3CC=C(c4ccccc4)CC3)C2=O)cc1 (stereo not drawn)	-6.0	-2.3%	0.2%	-61.2*	-1.1	-16.6%
N=C1/C(=C\c2ccc(OC(=O)c3ccccc3Cl)cc2)C(=O)N=C2SC(N3CCOCC3)=NN12	2.5	-0.2%	?	0.4	-11.4	-23.1%
CC(C)OC(=O)c1cc(C(=O)c2cc(Cl)ccc2O)coc1=N	0.9	-0.3%	?	0.3	-3.1	-18.5%
Nc1ccc(CCN2CCCC2)cc1	-9.2	-1.2%	-2.9%	0.5	-17.0	-1.8%
COCCCn1c(N)c(C(=O)OC(C)COC)c2nc3ccccc3nc21 (stereo not drawn)	4.9	-2.4%	?	-0.2	-6.8	?
COc1ccccc1N1CCN(Cc2ccc(SC)cc2)CC1	23.3	0.1%	-6.1%	0.7	?	1.4%
COC(=O)C1=C(c2ccc(S(C)(=O)=O)cc2)C[C@@H]2CC[C@H]1N2C(=O)N1CCC(C)CC1	-14.3	/	-5.4%	-0.1	-98.6*	-14.7%
CCCN1C2CCCC1CC(NC(C)=O)C2 (stereo not drawn)	3.0	0.5%	0.0%	-32.8*	5.6	23.7%
CCOC(=O)C1(CCc2ccccc2)CCN(Cc2ccc(NC(C)=O)cc2)CC1	-3.3	0.5%	0.7%	-3.1	-5.9	11.6%
COC(=O)[C@@H]1N=C(c2ccc(OC)cc2)O[C@]12C(=O)N(C)c1cccc(Cl)c12	/	/	/	0.3	/	/
COC(=O)C1=C(c2ccc(OC(F)(F)F)cc2)C[C@@H]2CC[C@H]1N2C(=O)N1CCC(C)CC1	21.8	0.2%	0.9%	-2.4	-14.7	2.0%
COP(=O)(C#Cc1ccccc1)C(O)c1ccc(Br)cc1 (stereo not drawn)	-2.6	-1.0%	0.1%	-104.6*	-9.8	-11.1%
O=C(Nc1ccc(Oc2ccc(Cl)cc2)c(Cl)c1)c1cc(I)cc(I)c1O	-6.0	?	-1.9%	-2.5	-4.7	-3.2%
CCOC(=O)C1(CCc2ccccc2)CCN(C2CCSCC2)CC1	-27.6	-1.8%	1.3%	-1.1	-34.7	0.9%
CC(=O)NC1CC2CCCC(C1)N2 (stereo not drawn)	25.9	0.6%	2.1%	-0.6	-1.5	7.0%
Nc1ccc(CCN2CCN(c3cccc(C(F)(F)F)c3)CC2)cc1	9.0	/	-3.0%	-2.4	-72.1*	2.3%
COc1ccc(CNCCc2c(C)[nH]c3ccc(OC(F)(F)F)cc23)c(OC)c1	4.2	-3.1%	2.3%	1.2	-77.7*	-0.8%
